Mac1 fbg inh: inhibitors of human CD11b/CD18 binding to fibrinogen; inhibition, % at 10 µM; 0.54% of 93,000 active; K562 CD11b/CD18 adhesion to fibrinogen, ATPlite luminescence; Mn2+ added to activate the integrin; P05107+P11215;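 active = primary inhibition of 50% or more at 10 µM, then 40% or more on retest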
Target sequence (P05107 whole entry, looked up, other chains not shown): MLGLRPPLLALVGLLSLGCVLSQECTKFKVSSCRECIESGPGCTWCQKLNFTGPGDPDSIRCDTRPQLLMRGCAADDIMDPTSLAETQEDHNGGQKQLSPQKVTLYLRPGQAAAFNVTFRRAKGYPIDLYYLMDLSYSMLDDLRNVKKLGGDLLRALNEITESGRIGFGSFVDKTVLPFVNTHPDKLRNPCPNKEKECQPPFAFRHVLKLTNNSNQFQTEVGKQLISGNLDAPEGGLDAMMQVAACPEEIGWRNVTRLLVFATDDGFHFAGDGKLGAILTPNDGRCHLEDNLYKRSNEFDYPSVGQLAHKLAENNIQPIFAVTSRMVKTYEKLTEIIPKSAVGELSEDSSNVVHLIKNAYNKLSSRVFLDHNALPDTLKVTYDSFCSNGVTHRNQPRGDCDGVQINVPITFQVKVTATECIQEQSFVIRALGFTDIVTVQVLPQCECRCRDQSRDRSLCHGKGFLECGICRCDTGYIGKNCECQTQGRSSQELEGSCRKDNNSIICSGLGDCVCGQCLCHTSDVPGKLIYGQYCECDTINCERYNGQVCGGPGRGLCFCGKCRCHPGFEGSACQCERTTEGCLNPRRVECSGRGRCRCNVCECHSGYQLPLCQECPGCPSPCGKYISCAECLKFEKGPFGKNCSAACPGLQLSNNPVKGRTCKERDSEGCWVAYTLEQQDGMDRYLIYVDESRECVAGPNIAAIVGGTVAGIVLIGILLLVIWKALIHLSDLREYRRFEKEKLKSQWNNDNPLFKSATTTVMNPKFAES
CD11b adhes enh: CD11b/CD18-fibrinogen binding enhancement; 0.07% of 93,000 active; K562 CD11b/CD18 adhesion to fibrinogen, ATPlite luminescence; P05107+P11215; activation, % at 10 µM;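 active = 10 µM primary screen giving 50% or more activity, confirmed by 40% or more on retest at that dose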
CYP2C19 inh: blocks human cytochrome P450 2C19 | P33261 | CYP2C19 Supersomes, luciferin-H EGE luminescence, 30 min | inhibition, % at 5 µM | 21% of 96,000 active | AID 778;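 active = CYP2C19 inhibition above a set limit at 5 µM in the primary screen, cut at about 50% in these data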;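 note: plate controls were negative control wells for no effect and 2.5 mM tranylcypromine positive control for full effect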
CYP2C9 activ: activators of human CYP2C9 | recombinant CYP2C9, luciferin-H conversion, luminescence; stronger effect = higher value; factor 1 = untreated enzyme, 0 = blocked | activation factor at 5 µM | 1.4% of 96,000 active | AID 1024;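 active = activation factor of 2 or more for CYP2C9 at a 5 µM dose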;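 note: 0 = sulfaphenazole-blocked wells and 1 = vehicle-only wells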
CYP2C9 inhib: inhibitors of human CYP2C9; P11712; CYP2C9 Supersomes, luciferin-H conversion, luminescence; 20% of 96,000 active; inhibition, % at 5 µM;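 active = blocking of liver enzyme CYP2C9 beyond about 50% at 5 µM, limit read from the data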
CYP2C19 activ: activators of human cytochrome P450 2C19. 96,000 tested, under 10 active. AID 1025. P33261. activation factor at 5 µM. recombinant CYP2C19, luciferin-H EGE luminescence; stronger effect = higher value; 0 = fully inhibited enzyme, 1 = untreated enzyme;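 active = activation factor of at least 2 at 5 µM in the primary screen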;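 note: 0 = wells with 2.5 mM tranylcypromine and 1 = vehicle-only wells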
* marks the source's active call; other numbers are inactive results; · = no result shown. This is a sample that favours compounds with a hit; in the whole collection about 28% have one here.

SMILES	Mac1 fbg inh	CD11b adhes enh	CYP2C19 inh	CYP2C9 activ	CYP2C9 inhib	CYP2C19 activ
CC(=O)Nc1ccc(S(=O)(=O)NNC(=O)c2sc(=S)n(C)c2C)cc1	3	4	·	·	·	·
CCSc1ncc(Cl)c(C(=O)Nc2sc3c(c2C(=O)NCc2cccnc2)CCCC3)n1	-6	6	4	0.9	11	1
O=C(CN1CCN(c2cccc(C(F)(F)F)c2)CC1)Nc1cccc(C(F)(F)F)c1	13	-2	42	0.4	58*	0.6
O=C(O)/C(=C\c1ccco1)NC(=O)c1cccc2ccccc12	·	·	14	0.9	9	0.9
CCOc1ccc(C2C=C(c3ccc(C)cc3)Nc3nnnn32)cc1 (centres undefined)	5	-5	83*	0.2	84*	0.2
CC(=O)c1ccc(NC(=O)C2CCCN2S(=O)(=O)c2cccc3cccnc23)cc1 (centres undefined)	-4	2	41	0.9	14	0.6
COc1ccc(Cl)cc1N(CC(=O)Nc1ccccc1SC)S(C)(=O)=O	-11	4	92*	0.1	86*	0.1
Cc1cccc(CN2C(=O)CCSc3ccc(Cl)cc32)c1	·	·	67*	0.7	32	0.3
Cc1ccc(N(CC(O)Cn2c3ccccc3c3ccccc32)S(C)(=O)=O)c(C)c1 (centres undefined)	-13	0	8	0.9	6	0.9
COC(=O)c1c(-c2ccccc2)csc1NC(=O)CSc1ncnc2sc(C)c(C)c12	-9	-3	16	0.3	71*	0.8
Nc1nnc(SCC(=O)Nc2cc(C(F)(F)F)ccc2N2CCOCC2)s1	-1	-2	78*	0.2	77*	0.2
COC(=O)c1cccc(NS(=O)(=O)c2cccs2)c1C	8	-8	14	0.3	74*	0.9
CCc1cc(C(=O)OC)c(NC(=O)C2CC(=O)NN2Cc2ccccc2)s1 (centres undefined)	9	-6	28	0.5	47	0.7
O=C(CSc1nnnn1-c1ccccc1F)Nc1nc2ccccc2s1	-16	1	11	0.9	11	0.9
Clc1ccc(-c2nnc3sc(-c4ccc(Br)o4)nn23)cc1	-11	55	33	0.8	15	0.7
COc1ccc(C(=O)NC(=S)Nc2nc(C)c(C(=O)N(C)C)s2)cc1	14	-3	-2	0.4	63*	1
COc1cccc(CN(C)CC(=O)NCc2ccccc2Cl)c1	7	3	·	·	·	·
Cc1cc(-c2ccccc2)nc2[nH]n(-c3ccccc3)c(=O)c12	-6	-2	10	0.4	59*	0.9
C=CCOC(=O)C1=C(C)OC(N)=C(C#N)C1c1c(C)nn(-c2ccccc2)c1Cl (centres undefined)	20	-3	89*	0.2	82*	0.1
CC1CC(C)CN(CCCNC(=O)C2CCCN(c3nnc(N4CCCC4=O)s3)C2)C1 (centres undefined)	·	·	-13	1.1	-15	1.1
O=C(CN1CCCCCC1)Nc1ccc(F)c(F)c1F	-18	-1	72*	0.9	8	0.3
CCc1nc(SCC(=O)Nc2nnc(CC)s2)c2c(C)c(C)sc2n1	-16	72	-2	0.9	11	1
O=[N+]([O-])c1ccc(N2CCN(S(=O)(=O)c3ccccc3[N+](=O)[O-])CC2)cc1N1CCc2ccccc2C1	-7	3	·	·	·	·
Cc1cc(C)c(OC2(c3ccccc3)OC(=O)c3ccccc32)c(C)c1 (centres undefined)	·	·	54*	0.5	55*	0.5
Cc1sc2ncnc(N3CCCCC3C)c2c1C (centres undefined)	14	-1	79*	0.5	47	0.2
SMILES	Mac1 fbg inh	CD11b adhes enh	CYP2C19 inh	CYP2C9 activ	CYP2C9 inhib	CYP2C19 activ
O=C1C(Cc2ccccc2)NC(=S)N1c1ccccc1 (centres undefined)	-3	-4	48	0.8	20	0.5
COc1ccc(/C=N/NC(=O)c2cc(-c3ccccc3OC)nc3ccccc23)cc1COC(C)=O	-3	-3	44	0.3	72*	0.6
CC(=O)c1cc(-c2nc3ccccc3n2C)n(C)c1	-2	0	56*	0.3	73*	0.4
COc1cc2c(C(=O)N3CCN(C)CC3)c(C)oc2cc1Br	-16	-5	35	0.9	5	0.7
CCCCOn1c(C)c(C(=O)OCC)c2c3no[n+]([O-])c3ccc21	·	·	45	0.4	62*	0.6
O=C(CN1C(=O)NC2(CCCc3ccccc32)C1=O)NCc1ccco1 (centres undefined)	6	-3	-1	0.2	78*	1
Nc1c(C(=O)NCc2ccc(F)cc2)c2nc3ccccc3nc2n1CCCN1CCOCC1	17	9	36	0.8	20	0.6
COc1ccc(CCNC(=O)CSc2nn(-c3ccccc3)c(=S)s2)cc1OC	8	2	·	·	·	·
Brc1ccc2[nH]c3c(N4CCc5ccccc5C4)ncnc3c2c1	75*	0	6	0.1	92*	0.9
Clc1cccc(CN2CCCCCCC2)c1Cl	4	1	·	·	·	·
CCOc1ccc(NC(=O)C(c2ccccn2)N(C(=O)CCl)c2ccc(F)cc2)cc1 (centres undefined)	-11	-2	·	·	·	·
Cc1cc(C(=O)OCC(=O)NCCC(C)C)c2ccccc2n1	·	·	21	2.4*	-137	0.8
CCN(CC)S(=O)(=O)c1ccc(NC(=O)c2ccccn2)cc1	-3	-1	28	0.5	49	0.7
O=C(COC(=O)c1cc(S(=O)(=O)N2CCOCC2)ccc1O)NCCc1ccccc1	-4	-2	49	0.2	83*	0.5
CCN(Cc1ccncc1)C(=O)C1CCN(S(=O)(=O)c2cccs2)CC1	3	-3	80*	0	99*	0.2
CSc1nsc(SCc2ccc(F)cc2)n1	2	-4	79*	0.9	9	0.2
O=C(O)C1CCCCN1S(=O)(=O)c1ccc(Cl)s1 (centres undefined)	-23	3	25	0.5	47	0.7
COC(=O)c1sccc1-n1cccc1C(=O)C(=O)N1CCCC1	·	·	33	1	-4	0.7
CCSCCOC(=O)C1=C(C)NC(=O)NC1c1ccccc1 (centres undefined)	0	6	32	1	4	0.7
COc1ccc2[nH]c(C)c(CCN(Cc3cccs3)C(=S)Nc3ccccc3)c2c1	6	8	50*	0.1	86*	0.5
Cc1noc(/C=C/N(C)C)c1S(=O)(=O)N1CCCC(C(=O)NCc2ccc(F)cc2)C1 (centres undefined)	5	-14	46	0.3	73*	0.5
CS(=O)(=O)N(CC(=O)N1CCN(c2ccccc2F)CC1)c1ccc2c(c1)OCCO2	3	-7	35	0.7	28	0.7

Bioassay records deposited in PubChem BioAssay by Sanford-Burnham Center for Chemical Genomics.
